Experiments:
Experiment in all cases: DAPPL (digital affinity profiling via proximity ligation, sequencing); 10 mM Tris-HCl pH 7.5, 50 mM NaCl, 1 mM DTT, 4% glycerol, room temperature, 30 min; GST-TFs on glutathione beads, 16-mer random dsDNA library, 0.1% formaldehyde crosslink after washing; high values mean tight binding
FLI1 = target: T1, FLI1 (Homo sapiens, UniProt Q01543 1-452); settings: protein: recombinant; tags: N-terminal GST; dsDNA, one strand shown
T1 sequence: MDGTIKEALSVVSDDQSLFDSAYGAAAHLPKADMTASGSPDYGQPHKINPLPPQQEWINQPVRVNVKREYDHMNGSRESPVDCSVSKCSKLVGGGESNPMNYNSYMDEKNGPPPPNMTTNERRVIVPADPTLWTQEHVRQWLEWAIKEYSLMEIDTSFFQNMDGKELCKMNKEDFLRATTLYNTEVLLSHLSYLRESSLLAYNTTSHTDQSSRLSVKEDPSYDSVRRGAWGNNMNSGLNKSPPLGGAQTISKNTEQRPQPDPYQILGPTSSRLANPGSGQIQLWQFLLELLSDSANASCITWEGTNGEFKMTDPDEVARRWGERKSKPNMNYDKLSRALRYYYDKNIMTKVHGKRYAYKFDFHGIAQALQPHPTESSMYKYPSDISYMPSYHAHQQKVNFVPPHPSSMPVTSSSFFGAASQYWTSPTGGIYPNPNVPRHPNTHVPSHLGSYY
In short: (§1)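 After expression in yeast as GST fusions, human transcription factors were bound to glutathione beads, DNA-barcoded and mixed with a tag-only sample. The pools were incubated with 200 nmole of a 16-mer random double-stranded DNA library in Tris/NaCl/DTT/glycerol buffer (30 min, room temperature), washed and crosslinked with 0.1% formaldehyde. Proximity ligation with BsaI/T4 ligase ran for 1 h at 37 °C, before PCR amplification and sequencing on an Illumina NextSeq500. Binding signal is a hexamer's read frequency for a factor divided by its frequency for the tag-only sample.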

ELK1 = target: T2, ELK1 (Homo sapiens, UniProt P19419 1-428); settings: protein: recombinant; tags: N-terminal GST; dsDNA, one strand shown
T2 sequence: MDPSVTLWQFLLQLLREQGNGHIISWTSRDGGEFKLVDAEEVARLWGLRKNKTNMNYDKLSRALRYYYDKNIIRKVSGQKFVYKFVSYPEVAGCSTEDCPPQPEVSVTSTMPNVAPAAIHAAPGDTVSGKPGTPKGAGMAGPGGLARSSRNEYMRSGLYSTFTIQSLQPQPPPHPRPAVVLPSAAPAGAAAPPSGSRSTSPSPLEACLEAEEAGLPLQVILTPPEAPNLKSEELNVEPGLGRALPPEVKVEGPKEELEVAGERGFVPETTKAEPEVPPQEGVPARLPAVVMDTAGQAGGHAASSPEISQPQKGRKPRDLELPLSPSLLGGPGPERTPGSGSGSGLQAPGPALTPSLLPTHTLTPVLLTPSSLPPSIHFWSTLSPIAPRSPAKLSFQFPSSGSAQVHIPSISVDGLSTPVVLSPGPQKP
In short: as §1

GABPA = target: T3, GABPA (Homo sapiens, UniProt Q06546 1-454); settings: protein: recombinant; tags: N-terminal GST; dsDNA, one strand shown
T3 sequence: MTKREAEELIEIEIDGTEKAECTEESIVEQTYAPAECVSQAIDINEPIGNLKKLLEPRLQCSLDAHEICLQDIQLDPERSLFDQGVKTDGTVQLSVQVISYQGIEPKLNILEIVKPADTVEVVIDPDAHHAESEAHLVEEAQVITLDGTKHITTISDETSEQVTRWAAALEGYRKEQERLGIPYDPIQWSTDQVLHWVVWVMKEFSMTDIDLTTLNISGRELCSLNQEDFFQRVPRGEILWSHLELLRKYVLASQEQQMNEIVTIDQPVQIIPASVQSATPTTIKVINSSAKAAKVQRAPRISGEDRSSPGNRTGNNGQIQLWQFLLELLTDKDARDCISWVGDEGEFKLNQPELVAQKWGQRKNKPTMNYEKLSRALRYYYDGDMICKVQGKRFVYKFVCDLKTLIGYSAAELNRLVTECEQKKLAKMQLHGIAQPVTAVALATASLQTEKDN
In short: as §1

ERG = target: T4, ERG (Homo sapiens, UniProt P11308 1-479); settings: protein: recombinant; tags: N-terminal GST; dsDNA, one strand shown
T4 sequence: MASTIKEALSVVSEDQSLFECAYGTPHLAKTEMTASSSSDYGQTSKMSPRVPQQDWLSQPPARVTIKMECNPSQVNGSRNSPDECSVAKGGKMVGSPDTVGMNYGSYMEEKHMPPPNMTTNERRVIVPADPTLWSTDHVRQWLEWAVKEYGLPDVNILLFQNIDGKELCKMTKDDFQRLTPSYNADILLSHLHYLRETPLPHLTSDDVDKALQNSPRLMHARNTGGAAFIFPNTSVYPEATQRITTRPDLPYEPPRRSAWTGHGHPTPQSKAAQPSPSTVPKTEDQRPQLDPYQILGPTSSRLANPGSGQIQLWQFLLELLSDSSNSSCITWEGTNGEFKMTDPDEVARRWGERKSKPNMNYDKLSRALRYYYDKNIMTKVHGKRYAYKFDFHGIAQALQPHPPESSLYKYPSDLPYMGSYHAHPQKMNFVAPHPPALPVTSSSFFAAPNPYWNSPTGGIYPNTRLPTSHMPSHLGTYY
In short: as §1

ELF1 = ELF1 (Homo sapiens, UniProt P32519 1-619); settings: protein: recombinant; tags: N-terminal GST; dsDNA, one strand shown
Sequence of ELF1 (P32519 whole entry): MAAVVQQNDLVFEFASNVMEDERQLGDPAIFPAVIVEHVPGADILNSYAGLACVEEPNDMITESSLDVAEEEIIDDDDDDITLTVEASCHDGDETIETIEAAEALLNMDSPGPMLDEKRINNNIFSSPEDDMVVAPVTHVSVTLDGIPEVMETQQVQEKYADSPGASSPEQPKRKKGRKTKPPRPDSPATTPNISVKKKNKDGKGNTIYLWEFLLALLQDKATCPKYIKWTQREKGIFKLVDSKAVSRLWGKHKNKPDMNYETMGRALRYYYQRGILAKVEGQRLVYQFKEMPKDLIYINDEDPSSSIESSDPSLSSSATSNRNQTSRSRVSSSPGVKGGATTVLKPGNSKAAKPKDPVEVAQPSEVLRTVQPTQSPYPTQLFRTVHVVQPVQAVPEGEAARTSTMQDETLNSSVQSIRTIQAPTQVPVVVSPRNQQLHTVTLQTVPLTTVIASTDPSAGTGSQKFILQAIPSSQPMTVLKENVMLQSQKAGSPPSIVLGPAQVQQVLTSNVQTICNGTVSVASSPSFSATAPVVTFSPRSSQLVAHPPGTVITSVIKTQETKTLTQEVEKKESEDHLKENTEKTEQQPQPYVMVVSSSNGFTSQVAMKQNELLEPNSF
In short: as §1

EHF = target: T5, EHF (Homo sapiens, UniProt Q9NZC4 1-300); settings: protein: recombinant; tags: N-terminal GST; dsDNA, one strand shown
T5 sequence: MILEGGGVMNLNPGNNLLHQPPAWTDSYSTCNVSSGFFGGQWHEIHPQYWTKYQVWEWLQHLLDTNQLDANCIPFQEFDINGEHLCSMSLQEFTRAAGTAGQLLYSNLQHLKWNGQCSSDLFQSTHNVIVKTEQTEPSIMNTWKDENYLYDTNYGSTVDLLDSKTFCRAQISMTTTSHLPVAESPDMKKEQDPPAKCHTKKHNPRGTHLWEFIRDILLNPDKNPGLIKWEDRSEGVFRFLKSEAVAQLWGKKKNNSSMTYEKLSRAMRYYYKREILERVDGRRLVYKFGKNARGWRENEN
In short: as §1

SPI1 = SPI1 (Homo sapiens, UniProt P17947 1-270); settings: protein: recombinant; tags: N-terminal GST; dsDNA, one strand shown
In short: as §1

SPIB = SPIB (Homo sapiens, UniProt Q01892 1-262); settings: protein: recombinant; tags: N-terminal GST; dsDNA, one strand shown
Sequence of SPIB (Q01892 whole entry): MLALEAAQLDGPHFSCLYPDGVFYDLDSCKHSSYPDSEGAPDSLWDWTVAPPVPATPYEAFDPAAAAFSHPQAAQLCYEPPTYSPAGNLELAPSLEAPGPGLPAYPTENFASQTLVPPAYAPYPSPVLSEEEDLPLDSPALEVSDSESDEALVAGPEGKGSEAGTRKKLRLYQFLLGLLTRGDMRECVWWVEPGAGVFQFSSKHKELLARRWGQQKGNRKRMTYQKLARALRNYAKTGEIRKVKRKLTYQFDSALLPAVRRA
In short: as §1

ELK3 = target: T6, ELK3 (Homo sapiens, UniProt P41970 1-407); settings: protein: recombinant; tags: N-terminal GST; dsDNA, one strand shown
T6 sequence: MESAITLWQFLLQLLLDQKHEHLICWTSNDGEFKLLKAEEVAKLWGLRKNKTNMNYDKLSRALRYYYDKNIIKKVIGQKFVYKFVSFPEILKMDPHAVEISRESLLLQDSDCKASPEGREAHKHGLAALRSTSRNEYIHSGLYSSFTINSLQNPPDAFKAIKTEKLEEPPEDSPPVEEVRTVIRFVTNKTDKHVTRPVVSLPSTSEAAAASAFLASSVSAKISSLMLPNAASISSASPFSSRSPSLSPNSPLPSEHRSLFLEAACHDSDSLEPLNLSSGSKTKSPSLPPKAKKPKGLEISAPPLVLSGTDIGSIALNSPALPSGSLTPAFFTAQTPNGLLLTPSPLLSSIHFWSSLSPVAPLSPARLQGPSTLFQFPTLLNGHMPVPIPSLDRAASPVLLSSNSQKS
In short: as §1

FEV = target: T7, FEV (Homo sapiens, UniProt Q99581 1-238); settings: protein: recombinant; tags: N-terminal GST; dsDNA, one strand shown
T7 sequence: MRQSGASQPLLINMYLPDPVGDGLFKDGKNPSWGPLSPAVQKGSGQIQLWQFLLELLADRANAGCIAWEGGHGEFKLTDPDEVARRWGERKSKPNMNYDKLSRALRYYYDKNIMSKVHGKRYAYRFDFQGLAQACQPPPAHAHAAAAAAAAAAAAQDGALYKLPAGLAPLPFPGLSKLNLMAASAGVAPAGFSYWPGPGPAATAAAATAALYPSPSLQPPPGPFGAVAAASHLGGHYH
In short: as §1

ETV5 = ETV5 (Homo sapiens, UniProt P41161 1-510); settings: protein: recombinant; tags: N-terminal GST; dsDNA, one strand shown
Sequence of ETV5 (P41161 whole entry): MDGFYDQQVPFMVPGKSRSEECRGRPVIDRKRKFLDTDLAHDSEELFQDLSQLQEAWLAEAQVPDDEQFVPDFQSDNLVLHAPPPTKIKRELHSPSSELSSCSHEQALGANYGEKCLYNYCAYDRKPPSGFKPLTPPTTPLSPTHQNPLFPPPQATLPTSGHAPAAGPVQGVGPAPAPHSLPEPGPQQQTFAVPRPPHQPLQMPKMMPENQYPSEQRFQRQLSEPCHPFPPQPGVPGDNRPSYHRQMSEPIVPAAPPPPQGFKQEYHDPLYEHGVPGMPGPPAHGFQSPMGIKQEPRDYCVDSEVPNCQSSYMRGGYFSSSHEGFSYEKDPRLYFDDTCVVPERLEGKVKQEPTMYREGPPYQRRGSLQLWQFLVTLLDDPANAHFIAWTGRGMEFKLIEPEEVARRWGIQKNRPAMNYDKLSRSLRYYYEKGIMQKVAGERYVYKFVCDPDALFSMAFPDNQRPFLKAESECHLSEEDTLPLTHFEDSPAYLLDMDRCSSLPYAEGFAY
In short: as §1

HSF1 = HSF1 (Homo sapiens, UniProt Q00613 1-529); settings: protein: recombinant; tags: N-terminal GST; chain copies: 3; dsDNA, one strand shown
Sequence of HSF1 (Q00613 whole entry): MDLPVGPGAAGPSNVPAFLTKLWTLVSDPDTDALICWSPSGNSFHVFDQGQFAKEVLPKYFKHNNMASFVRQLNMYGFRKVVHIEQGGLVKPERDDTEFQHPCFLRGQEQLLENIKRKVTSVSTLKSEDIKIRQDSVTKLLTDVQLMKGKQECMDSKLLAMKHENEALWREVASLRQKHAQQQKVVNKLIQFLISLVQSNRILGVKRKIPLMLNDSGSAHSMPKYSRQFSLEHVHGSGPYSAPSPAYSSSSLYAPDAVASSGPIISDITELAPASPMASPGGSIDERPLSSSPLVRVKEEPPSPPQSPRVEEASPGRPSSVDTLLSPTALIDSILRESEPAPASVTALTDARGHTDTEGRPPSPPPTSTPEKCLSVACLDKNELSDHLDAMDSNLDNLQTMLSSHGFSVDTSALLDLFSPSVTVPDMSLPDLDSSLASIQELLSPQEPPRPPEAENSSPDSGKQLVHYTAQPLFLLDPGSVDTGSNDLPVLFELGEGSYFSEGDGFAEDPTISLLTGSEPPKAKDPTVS
In short: as §1

SPIC = target: T8, SPIC (Homo sapiens, UniProt Q8N5J4 1-248); settings: protein: recombinant; tags: N-terminal GST; dsDNA, one strand shown
T8 sequence: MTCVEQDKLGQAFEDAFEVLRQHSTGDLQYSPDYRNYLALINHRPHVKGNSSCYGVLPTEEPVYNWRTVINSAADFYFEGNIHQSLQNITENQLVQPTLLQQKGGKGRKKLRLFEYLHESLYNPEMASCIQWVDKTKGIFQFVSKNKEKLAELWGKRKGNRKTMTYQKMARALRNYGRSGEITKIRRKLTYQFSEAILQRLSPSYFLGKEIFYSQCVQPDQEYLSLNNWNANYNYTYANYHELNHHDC
In short: as §1

ELF4 = ELF4 (Homo sapiens, UniProt Q99607 1-663); settings: protein: recombinant; tags: N-terminal GST; dsDNA, one strand shown
Sequence of ELF4 (Q99607 whole entry): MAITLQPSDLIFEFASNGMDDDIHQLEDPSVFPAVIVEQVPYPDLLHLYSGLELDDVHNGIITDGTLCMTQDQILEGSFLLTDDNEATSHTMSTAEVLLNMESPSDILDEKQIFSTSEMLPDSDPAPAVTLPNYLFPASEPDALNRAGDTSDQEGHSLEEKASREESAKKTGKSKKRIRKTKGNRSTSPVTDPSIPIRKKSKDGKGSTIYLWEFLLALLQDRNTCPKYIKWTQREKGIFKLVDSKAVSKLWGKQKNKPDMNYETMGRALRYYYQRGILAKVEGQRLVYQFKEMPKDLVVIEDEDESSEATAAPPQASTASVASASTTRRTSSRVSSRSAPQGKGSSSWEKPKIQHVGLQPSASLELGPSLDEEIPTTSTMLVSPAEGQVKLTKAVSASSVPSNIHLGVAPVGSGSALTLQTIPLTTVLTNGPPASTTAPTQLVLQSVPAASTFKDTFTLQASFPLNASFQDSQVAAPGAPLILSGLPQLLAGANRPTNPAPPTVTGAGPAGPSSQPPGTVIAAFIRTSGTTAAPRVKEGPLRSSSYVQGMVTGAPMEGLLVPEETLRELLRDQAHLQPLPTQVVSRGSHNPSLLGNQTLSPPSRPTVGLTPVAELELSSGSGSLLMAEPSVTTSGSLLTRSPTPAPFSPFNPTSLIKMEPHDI
In short: as §1

ELK4 = target: T9, ELK4 (Homo sapiens, UniProt P28324-2 1-405); settings: protein: recombinant; tags: N-terminal GST; dsDNA, one strand shown
T9 sequence: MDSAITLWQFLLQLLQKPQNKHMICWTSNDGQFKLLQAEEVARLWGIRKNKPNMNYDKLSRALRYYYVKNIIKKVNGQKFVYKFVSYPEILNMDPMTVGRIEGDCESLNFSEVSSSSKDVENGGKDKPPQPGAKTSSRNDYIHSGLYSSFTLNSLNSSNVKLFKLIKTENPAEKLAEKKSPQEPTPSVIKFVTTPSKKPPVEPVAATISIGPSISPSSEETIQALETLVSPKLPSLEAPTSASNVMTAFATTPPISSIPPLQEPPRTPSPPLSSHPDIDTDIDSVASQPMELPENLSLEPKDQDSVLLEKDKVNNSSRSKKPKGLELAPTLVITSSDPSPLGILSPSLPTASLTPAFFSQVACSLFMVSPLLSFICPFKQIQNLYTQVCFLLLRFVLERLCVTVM
In short: as §1

ETV2 = target: T10, ETV2 (Homo sapiens, UniProt O00321 1-342); settings: protein: recombinant; tags: N-terminal GST; dsDNA, one strand shown
T10 sequence: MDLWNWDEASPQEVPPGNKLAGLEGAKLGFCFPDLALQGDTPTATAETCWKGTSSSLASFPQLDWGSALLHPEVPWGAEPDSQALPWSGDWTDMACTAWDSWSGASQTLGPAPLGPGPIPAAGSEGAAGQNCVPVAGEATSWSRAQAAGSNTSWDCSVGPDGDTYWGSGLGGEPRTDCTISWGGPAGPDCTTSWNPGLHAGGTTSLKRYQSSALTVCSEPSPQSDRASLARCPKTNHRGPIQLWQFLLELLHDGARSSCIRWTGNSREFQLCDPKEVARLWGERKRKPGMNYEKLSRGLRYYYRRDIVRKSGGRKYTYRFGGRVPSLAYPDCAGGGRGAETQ
In short: as §1

CRX = CRX (Homo sapiens, UniProt O43186 1-299); settings: protein: recombinant; tags: N-terminal GST; dsDNA, one strand shown
Sequence of CRX (O43186 whole entry): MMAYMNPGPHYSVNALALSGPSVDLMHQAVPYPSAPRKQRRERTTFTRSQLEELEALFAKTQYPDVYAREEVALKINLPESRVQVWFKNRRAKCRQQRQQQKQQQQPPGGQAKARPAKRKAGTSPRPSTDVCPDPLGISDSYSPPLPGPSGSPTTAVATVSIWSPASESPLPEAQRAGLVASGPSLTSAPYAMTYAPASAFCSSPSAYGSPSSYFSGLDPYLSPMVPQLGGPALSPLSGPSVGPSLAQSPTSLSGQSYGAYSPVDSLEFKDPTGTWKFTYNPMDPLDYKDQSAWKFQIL
In short: as §1

ETV1 = ETV1 (Homo sapiens, UniProt P50549 1-477); settings: protein: recombinant; tags: N-terminal GST; dsDNA, one strand shown
Sequence of ETV1 (P50549 whole entry): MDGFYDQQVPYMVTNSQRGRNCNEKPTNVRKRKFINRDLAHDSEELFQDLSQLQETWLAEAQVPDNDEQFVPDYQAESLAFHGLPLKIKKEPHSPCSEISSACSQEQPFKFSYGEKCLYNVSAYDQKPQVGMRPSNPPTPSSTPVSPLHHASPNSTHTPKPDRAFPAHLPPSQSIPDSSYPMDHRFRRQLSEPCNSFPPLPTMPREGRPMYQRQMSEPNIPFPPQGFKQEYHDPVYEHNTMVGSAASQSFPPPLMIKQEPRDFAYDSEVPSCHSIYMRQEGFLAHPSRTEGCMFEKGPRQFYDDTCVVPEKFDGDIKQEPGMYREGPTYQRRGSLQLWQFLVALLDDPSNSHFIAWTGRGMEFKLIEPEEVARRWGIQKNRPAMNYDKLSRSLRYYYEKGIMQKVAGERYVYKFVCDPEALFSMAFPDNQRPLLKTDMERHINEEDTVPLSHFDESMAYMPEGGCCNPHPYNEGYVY
In short: as §1

Sequence: ATCATA
- binding signal (FLI1): 1.07 fold enrichment (6-mer frequency, TF over GST control)
- binding signal (ELK1): 1.06 fold enrichment (6-mer frequency, TF over GST control)
- binding signal (GABPA): 1.16 fold enrichment (6-mer frequency, TF over GST control)
- binding signal (ERG): 1.05 fold enrichment (6-mer frequency, TF over GST control)
- binding signal (ELF1): 1.12 fold enrichment (6-mer frequency, TF over GST control)
- binding signal (EHF): 1.03 fold enrichment (6-mer frequency, TF over GST control)
- binding signal (SPI1): 1.05 fold enrichment (6-mer frequency, TF over GST control)
- binding signal (SPIB): 1.18 fold enrichment (6-mer frequency, TF over GST control)
- binding signal (ELK3): 1.09 fold enrichment (6-mer frequency, TF over GST control)
- binding signal (FEV): 1.07 fold enrichment (6-mer frequency, TF over GST control)
- binding signal (ETV5): 1.09 fold enrichment (6-mer frequency, TF over GST control)
- binding signal (HSF1): 1.16 fold enrichment (6-mer frequency, TF over GST control)
- binding signal (SPIC): 1.04 fold enrichment (6-mer frequency, TF over GST control)
- binding signal (ELF4): 1.08 fold enrichment (6-mer frequency, TF over GST control)
- binding signal (ELK4): 1.08 fold enrichment (6-mer frequency, TF over GST control)
- binding signal (ETV2): 1.16 fold enrichment (6-mer frequency, TF over GST control)
- binding signal (CRX): 1.39 fold enrichment (6-mer frequency, TF over GST control)
- binding signal (ETV1): 1.08 fold enrichment (6-mer frequency, TF over GST control)

Source: paper PMC7862700, “An all-to-all approach to the identification of sequence-specific readers for epigenetic DNA modifications on cytosine”
